# Assay results reported in ChEMBL document CHEMBL2218924, “A broad activity screen in support of a chemogenomic map for kinase signalling research and drug discovery” (Biochem J, 2013).
# Legend:
# [1] = target: Tyrosine-protein kinase Lck (Homo sapiens) (UniProt P06239); settings: at 10 µM
# [2] = target: Tyrosine-protein kinase Lck (Homo sapiens) (UniProt P06239); settings: at 1 µM
# [3] = target: Tyrosine-protein kinase Lck (Homo sapiens) (UniProt P06239); settings: at 10 µM; remark: listed apart in the source
# [4] = target: Tyrosine-protein kinase Lyn (Homo sapiens) (UniProt P07948); settings: at 1 µM
# Chain of Tyrosine-protein kinase Lyn (Homo sapiens) (P07948 2-512 limits assumed): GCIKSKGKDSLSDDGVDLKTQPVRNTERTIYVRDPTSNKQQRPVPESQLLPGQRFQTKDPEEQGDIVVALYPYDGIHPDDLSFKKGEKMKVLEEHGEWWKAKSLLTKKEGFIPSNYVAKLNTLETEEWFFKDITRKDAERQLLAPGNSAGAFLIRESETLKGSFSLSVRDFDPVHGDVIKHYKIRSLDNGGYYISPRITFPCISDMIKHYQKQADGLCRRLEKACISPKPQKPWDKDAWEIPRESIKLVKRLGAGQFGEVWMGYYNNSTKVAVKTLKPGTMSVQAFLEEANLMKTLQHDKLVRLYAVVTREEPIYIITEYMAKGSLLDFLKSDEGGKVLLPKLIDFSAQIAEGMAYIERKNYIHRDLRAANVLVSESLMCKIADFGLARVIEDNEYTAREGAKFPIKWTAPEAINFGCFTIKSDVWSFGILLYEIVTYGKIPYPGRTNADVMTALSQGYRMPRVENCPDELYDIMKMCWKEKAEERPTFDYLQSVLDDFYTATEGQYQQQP
# [5] = target: Tyrosine-protein kinase Lyn (Homo sapiens) (UniProt P07948); settings: at 10 µM
# [6] = target: Mitogen-activated protein kinase 3 (Homo sapiens) (UniProt P27361); settings: at 1 µM
# Chain of Mitogen-activated protein kinase 3 (Homo sapiens) (P27361 whole entry): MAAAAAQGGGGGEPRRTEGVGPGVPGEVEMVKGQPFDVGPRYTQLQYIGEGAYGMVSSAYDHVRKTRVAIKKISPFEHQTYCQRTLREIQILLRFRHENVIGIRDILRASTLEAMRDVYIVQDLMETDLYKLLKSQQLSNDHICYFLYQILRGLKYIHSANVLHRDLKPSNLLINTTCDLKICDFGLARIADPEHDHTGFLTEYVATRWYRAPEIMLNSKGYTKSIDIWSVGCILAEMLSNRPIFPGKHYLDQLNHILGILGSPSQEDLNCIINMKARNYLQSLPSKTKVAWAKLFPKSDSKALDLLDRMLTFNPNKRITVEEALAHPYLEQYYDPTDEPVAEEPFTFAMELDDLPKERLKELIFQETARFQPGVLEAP
# [7] = target: Mitogen-activated protein kinase 3 (Homo sapiens) (UniProt P27361); settings: at 10 µM
# [8] = target: MAP kinase-activated protein kinase 2 (Homo sapiens) (UniProt P49137); settings: at 1 µM
# Chain of MAP kinase-activated protein kinase 2 (Homo sapiens) (P49137 whole entry, looked up): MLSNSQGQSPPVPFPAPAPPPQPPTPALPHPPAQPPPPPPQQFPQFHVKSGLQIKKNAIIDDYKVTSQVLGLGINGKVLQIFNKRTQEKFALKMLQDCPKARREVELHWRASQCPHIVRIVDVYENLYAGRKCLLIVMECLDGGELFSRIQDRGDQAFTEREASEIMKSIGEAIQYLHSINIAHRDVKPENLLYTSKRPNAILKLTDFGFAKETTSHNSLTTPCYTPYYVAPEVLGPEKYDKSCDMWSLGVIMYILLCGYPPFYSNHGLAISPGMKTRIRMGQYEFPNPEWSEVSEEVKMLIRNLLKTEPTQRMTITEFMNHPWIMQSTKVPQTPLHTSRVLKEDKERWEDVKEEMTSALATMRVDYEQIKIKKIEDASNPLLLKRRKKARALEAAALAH
# [9] = target: MAP kinase-activated protein kinase 2 (Homo sapiens) (UniProt P49137); settings: at 10 µM
# [10] = target: MAP kinase-activated protein kinase 3 (Homo sapiens) (UniProt Q16644); settings: at 10 µM
# Chain of MAP kinase-activated protein kinase 3 (Homo sapiens) (Q16644 whole entry, looked up): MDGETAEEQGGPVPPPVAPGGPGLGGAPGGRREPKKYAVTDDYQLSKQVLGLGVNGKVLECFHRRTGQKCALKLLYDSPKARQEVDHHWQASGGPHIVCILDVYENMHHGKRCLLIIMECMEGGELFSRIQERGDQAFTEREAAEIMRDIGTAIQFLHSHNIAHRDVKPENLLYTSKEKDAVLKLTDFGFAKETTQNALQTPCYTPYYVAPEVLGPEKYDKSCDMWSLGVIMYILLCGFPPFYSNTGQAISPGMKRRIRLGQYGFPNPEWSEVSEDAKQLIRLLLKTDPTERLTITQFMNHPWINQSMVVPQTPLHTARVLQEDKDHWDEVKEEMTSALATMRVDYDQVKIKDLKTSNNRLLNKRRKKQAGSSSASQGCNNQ
# [11] = target: Serine/threonine-protein kinase MARK1 (Homo sapiens) (UniProt Q9P0L2); settings: at 1 µM
# Chain of Serine/threonine-protein kinase MARK1 (Homo sapiens) (Q9P0L2 whole entry, looked up): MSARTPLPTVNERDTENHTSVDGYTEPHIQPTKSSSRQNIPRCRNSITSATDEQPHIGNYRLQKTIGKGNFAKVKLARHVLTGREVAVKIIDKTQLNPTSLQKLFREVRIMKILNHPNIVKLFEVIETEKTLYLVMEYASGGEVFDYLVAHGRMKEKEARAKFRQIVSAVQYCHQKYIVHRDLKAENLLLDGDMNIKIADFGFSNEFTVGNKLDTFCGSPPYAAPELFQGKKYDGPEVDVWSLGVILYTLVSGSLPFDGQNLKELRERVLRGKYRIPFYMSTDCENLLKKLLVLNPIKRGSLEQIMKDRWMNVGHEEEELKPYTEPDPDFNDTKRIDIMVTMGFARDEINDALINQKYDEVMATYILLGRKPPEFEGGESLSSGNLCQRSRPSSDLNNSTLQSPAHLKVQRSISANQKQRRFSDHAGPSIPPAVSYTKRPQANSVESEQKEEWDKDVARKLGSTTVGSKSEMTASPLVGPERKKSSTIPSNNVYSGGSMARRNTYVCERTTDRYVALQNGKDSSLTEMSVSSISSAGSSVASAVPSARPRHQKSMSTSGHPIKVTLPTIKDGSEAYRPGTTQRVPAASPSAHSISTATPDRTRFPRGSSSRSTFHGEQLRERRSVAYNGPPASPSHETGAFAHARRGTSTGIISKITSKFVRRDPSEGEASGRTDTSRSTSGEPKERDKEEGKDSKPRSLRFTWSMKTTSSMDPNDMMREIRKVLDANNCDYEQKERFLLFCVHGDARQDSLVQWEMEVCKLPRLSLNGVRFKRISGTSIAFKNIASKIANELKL
# [12] = target: Serine/threonine-protein kinase MARK1 (Homo sapiens) (UniProt Q9P0L2); settings: at 10 µM
# [13] = target: Dual specificity mitogen-activated protein kinase kinase 1 (Homo sapiens) (UniProt Q02750); settings: at 1 µM
# Chain of Dual specificity mitogen-activated protein kinase kinase 1 (Homo sapiens) (Q02750 whole entry): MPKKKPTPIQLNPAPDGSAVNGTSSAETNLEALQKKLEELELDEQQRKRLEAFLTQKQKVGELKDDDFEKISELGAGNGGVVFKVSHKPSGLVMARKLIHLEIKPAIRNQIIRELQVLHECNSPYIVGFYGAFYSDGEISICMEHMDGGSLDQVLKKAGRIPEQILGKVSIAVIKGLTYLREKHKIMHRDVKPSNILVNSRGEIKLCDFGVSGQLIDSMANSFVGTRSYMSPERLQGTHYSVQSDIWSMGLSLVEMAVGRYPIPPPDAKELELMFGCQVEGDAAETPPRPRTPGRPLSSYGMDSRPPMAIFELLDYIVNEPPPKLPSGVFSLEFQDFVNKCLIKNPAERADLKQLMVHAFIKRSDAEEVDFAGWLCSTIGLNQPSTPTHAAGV
# [14] = target: Dual specificity mitogen-activated protein kinase kinase 1 (Homo sapiens) (UniProt Q02750); settings: at 10 µM
# [15] = target: Maternal embryonic leucine zipper kinase (Homo sapiens) (UniProt Q14680); settings: at 1 µM
# Chain of Maternal embryonic leucine zipper kinase (Homo sapiens) (Q14680 whole entry, looked up): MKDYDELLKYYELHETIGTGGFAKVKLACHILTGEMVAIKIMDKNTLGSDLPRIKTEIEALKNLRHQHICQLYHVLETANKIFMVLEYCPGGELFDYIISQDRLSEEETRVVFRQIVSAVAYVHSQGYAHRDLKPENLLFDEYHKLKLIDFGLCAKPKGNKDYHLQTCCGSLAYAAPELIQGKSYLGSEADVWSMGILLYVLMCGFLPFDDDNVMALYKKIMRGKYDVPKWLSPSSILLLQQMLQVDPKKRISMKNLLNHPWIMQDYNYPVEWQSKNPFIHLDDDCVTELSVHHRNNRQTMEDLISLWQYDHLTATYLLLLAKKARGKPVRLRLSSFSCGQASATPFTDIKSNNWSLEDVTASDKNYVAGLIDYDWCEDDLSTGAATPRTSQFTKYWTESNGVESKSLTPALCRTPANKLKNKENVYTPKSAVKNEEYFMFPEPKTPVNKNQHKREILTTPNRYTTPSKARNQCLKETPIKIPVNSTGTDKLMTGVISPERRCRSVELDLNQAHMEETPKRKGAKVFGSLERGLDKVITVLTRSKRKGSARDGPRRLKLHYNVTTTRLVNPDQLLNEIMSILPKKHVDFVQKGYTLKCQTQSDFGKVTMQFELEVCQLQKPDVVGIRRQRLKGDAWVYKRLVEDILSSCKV
# [16] = target: Maternal embryonic leucine zipper kinase (Homo sapiens) (UniProt Q14680); settings: at 10 µM
# [17] = target: Misshapen-like kinase 1 (Homo sapiens) (UniProt Q8N4C8); settings: at 1 µM
# [18] = target: Misshapen-like kinase 1 (Homo sapiens) (UniProt Q8N4C8); settings: at 10 µM
# [19] = target: Mitogen-activated protein kinase 1 (Homo sapiens) (UniProt P28482); settings: at 1 µM
# Chain of Mitogen-activated protein kinase 1 (Homo sapiens) (P28482 whole entry): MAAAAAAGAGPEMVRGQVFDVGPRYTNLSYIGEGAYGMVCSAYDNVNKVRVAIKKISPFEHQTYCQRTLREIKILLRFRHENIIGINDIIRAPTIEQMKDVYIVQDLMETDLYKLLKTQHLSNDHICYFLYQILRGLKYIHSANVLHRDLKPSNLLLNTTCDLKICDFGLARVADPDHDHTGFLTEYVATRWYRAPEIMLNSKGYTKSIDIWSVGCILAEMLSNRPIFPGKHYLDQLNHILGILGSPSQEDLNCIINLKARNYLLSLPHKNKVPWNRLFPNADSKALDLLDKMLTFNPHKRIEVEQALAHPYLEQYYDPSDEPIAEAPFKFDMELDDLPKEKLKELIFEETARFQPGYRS
# [20] = target: Mitogen-activated protein kinase 1 (Homo sapiens) (UniProt P28482); settings: at 10 µM
# Chain of Tyrosine-protein kinase Lck (Homo sapiens) (P06239 2-509 limits assumed): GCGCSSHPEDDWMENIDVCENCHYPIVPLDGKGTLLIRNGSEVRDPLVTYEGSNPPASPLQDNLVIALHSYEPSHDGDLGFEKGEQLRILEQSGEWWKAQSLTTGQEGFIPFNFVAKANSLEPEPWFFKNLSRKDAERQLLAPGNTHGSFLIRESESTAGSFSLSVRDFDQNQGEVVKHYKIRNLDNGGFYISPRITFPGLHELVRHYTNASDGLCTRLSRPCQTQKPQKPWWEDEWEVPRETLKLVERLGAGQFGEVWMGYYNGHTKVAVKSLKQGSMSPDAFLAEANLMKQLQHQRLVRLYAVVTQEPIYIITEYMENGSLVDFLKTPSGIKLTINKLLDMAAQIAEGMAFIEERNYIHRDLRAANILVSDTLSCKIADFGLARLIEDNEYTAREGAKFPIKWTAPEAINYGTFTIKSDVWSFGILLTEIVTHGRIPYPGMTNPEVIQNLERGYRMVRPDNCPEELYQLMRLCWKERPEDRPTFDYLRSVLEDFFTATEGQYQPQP
Compound,residual activity [1],residual activity [2],residual activity [3],residual activity [4],residual activity [5],residual activity [6],residual activity [7],residual activity [8],residual activity [9],residual activity [10],residual activity [11],residual activity [12],residual activity [13],residual activity [14],residual activity [15],residual activity [16],residual activity [17],residual activity [18],residual activity [19],residual activity [20]
O=C(c1ccccc1)c1ccc(N2CCOCC2)cc1O,94%,96%,78%,85%,72%,90%,89%,73%,89%,93%,93%,83%,80%,90%,85%,65%,85%,60%,,
O=C1NC(=O)C(c2cn(CCCn3ccnc3)c3ccccc23)=C1Nc1ccccc1,65%,,66%,,39%,,70%,100%,,,77%,51%,104%,39%,,,,47%,104%,110%
c1ccc(-c2cnc(Nc3ccc(OCCN4CCCC4)cc3)s2)cc1,19%,36%,5%,29%,4%,,,,,104%,,,113%,,64%,20%,61%,12%,,
COc1ccc(-c2cnc3c(-c4ccsc4)cnn3c2)cc1,123%,93%,91%,98%,95%,84%,91%,91%,,,91%,95%,,,80%,87%,89%,76%,,
CCCC(=O)Oc1ccc2[nH]c(C(=O)c3cc4ccccc4[nH]3)cc2c1,73%,80%,76%,61%,31%,77%,80%,75%,87%,94%,80%,84%,93%,100%,88%,87%,82%,82%,100%,104%
Nc1ncnc2[nH]nc(Nc3ccc(F)cc3)c12,14%,31%,19%,19%,3%,90%,43%,75%,95%,112%,,69%,60%,23%,,51%,,48%,101%,67%
Nc1ncnc2c1c(-c1ccc(Oc3ccccc3)cc1)cn2C1CCCC1,-1%,-3%,2%,0%,1%,76%,66%,82%,77%,84%,74%,54%,48%,24%,72%,31%,93%,82%,106%,93%
CC(C)(C)n1nc(Cc2cccc3ccccc23)c2c(N)ncnc21,6%,44%,12%,10%,1%,78%,51%,,,90%,91%,80%,94%,63%,72%,30%,86%,26%,81%,41%
O=C1NC(=O)c2c1c1c3ccccc3[nH]c1n1cncc21,49%,72%,47%,57%,19%,86%,90%,79%,89%,82%,25%,21%,59%,67%,27%,10%,77%,45%,,98%
COc1ccc(CNC(=O)Nc2ncc([N+](=O)[O-])s2)cc1,37%,6%,9%,,,,,,,,,76%,,,,,,,120%,101%
O=c1cc(N2CCNCC2)oc2c(-c3ccccc3)cccc12,85%,92%,88%,,71%,86%,87%,94%,85%,89%,82%,89%,99%,89%,80%,78%,104%,99%,101%,
O=C(O)/C=C/c1cc(Br)c(Br)c(Br)c1Br,95%,,80%,70%,63%,106%,104%,93%,79%,82%,104%,82%,106%,65%,82%,80%,105%,87%,,
O=C(CCCc1ccc(-c2ccccc2F)cc1)Nc1ccc(O)cc1,58%,99%,88%,97%,85%,100%,88%,95%,76%,,102%,94%,103%,111%,100%,77%,111%,102%,106%,92%
COc1cc2nccc(Oc3ccc(NC(=O)Nc4cc(C)on4)c(Cl)c3)c2cc1OC,1%,-2%,1%,-1%,2%,,,,,67%,99%,,62%,20%,,80%,71%,21%,103%,104%
CCCCc1c(-c2ccc(OC)cc2)[nH]c2nccnc12,63%,63%,82%,37%,11%,,,89%,109%,109%,78%,76%,140%,112%,74%,75%,104%,,117%,105%
O=C1Nc2ccccc2/C1=C\c1c(Cl)[nH]c2ccccc12,48%,,55%,,62%,,,,,85%,,74%,,,77%,30%,,,121%,
O=c1cc(N2CCOCC2)oc2c1ccc1ccccc12,101%,89%,88%,103%,90%,101%,80%,100%,87%,109%,93%,89%,,92%,92%,91%,102%,110%,103%,106%
Nc1nc(Nc2ccc(S(N)(=O)=O)cc2)nn1C(=O)c1c(F)cccc1F,29%,66%,18%,40%,11%,102%,,,,,,,73%,64%,,,107%,80%,,
CSc1nc(-c2ccc(F)cc2)c(-c2ccnc(NC(C)c3ccccc3)c2)[nH]1 (stereo not given),62%,,37%,52%,29%,,,79%,98%,,94%,76%,,,88%,61%,,59%,,
CCCCc1c(-c2ccc(O)cc2)[nH]c2nccnc12,50%,63%,59%,,,96%,73%,98%,,,74%,38%,,,76%,72%,97%,86%,,
COc1cc2ncnc(Nc3cccc(Cl)c3)c2cc1OC,12%,49%,15%,10%,1%,,65%,108%,105%,65%,,83%,114%,71%,89%,59%,,76%,101%,80%
COc1ccc2c(c1)c(C1=C(c3c[nH]c4ccccc34)C(=O)NC1=O)cn2CCCN(C)C,25%,65%,27%,63%,13%,104%,82%,,,135%,75%,53%,102%,75%,54%,26%,,61%,114%,
O=C(c1cc2cc(O)ccc2[nH]1)c1cc2cc(O)ccc2[nH]1,2%,22%,7%,6%,-1%,82%,64%,64%,51%,,40%,5%,80%,26%,27%,3%,21%,4%,,
O=C1NC(=O)C(c2c[nH]c3ccccc23)=C1c1c[nH]c2ccccc12,37%,,41%,82%,32%,,61%,98%,79%,,81%,37%,34%,7%,80%,27%,,41%,,
CCN(CC)CCNC(=O)c1c(C)[nH]c(/C=C2\C(=O)Nc3ccc(Cl)cc32)c1C,2%,6%,-1%,2%,3%,,115%,,,,14%,3%,21%,8%,8%,3%,9%,2%,,
CC(C)N(CCC(=O)c1ccc2ccccc2c1)Cc1ccccc1,77%,,,,,85%,76%,,,,73%,75%,,,75%,87%,,,,
